# Data from article PMC7862700, “An all-to-all approach to the identification of sequence-specific readers for epigenetic DNA modifications on cytosine”.
# Columns and labels:
# Assay in all cases: DAPPL (digital affinity profiling via proximity ligation, sequencing); 10 mM Tris-HCl pH 7.5, 50 mM NaCl, 1 mM DTT, 4% glycerol, room temperature, 30 min; GST-TFs on glutathione beads, 16-mer random dsDNA library, 0.1% formaldehyde crosslink after washing; high values mean tight binding
# Details in all cases: protein: recombinant; tags: N-terminal GST; dsDNA, one strand shown
# [1] = molecular target: T1, FLI1 (Homo sapiens, UniProt Q01543 1-452)
# T1 sequence: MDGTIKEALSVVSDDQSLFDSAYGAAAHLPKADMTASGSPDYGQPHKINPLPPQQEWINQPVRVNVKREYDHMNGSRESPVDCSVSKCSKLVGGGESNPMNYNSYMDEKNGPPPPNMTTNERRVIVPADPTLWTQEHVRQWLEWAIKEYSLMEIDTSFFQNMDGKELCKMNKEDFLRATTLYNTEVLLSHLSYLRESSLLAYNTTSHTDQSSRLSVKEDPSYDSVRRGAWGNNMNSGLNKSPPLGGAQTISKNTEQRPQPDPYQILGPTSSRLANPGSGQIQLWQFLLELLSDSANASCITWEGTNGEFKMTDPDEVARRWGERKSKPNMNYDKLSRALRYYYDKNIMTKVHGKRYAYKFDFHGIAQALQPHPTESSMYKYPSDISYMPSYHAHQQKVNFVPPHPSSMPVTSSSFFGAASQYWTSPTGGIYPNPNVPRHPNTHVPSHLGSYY
# Method in brief: (§1)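 Yeast served to express human transcription factors as GST fusions, which were then captured on glutathione beads and labelled with DNA barcodes. Pooled with a tag-only sample, they were incubated with 200 nmole of a 16-mer random double-stranded DNA library for 30 min at room temperature in Tris/NaCl/DTT/glycerol buffer, washed, crosslinked with 0.1% formaldehyde, ligated by proximity, amplified by PCR and sequenced. Dividing each hexamer's read frequency for a factor by its frequency for the tag-only sample gives the binding signal.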
# [2] = molecular target: T2, ELK1 (Homo sapiens, UniProt P19419 1-428)
# T2 sequence: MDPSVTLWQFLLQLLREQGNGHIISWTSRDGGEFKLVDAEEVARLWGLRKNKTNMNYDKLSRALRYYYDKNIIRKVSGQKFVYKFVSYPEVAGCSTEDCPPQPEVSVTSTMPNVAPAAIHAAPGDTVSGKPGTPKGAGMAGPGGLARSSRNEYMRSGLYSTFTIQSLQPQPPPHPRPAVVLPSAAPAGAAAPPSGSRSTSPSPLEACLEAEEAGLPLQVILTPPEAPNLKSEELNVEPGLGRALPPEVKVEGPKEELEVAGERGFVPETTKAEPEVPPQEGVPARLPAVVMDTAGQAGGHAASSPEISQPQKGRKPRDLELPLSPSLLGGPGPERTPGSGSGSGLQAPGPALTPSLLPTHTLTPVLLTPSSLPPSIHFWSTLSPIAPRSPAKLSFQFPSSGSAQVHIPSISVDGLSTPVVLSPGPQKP
# Method in brief: as §1
# [3] = molecular target: T3, ERG (Homo sapiens, UniProt P11308 1-479)
# T3 sequence: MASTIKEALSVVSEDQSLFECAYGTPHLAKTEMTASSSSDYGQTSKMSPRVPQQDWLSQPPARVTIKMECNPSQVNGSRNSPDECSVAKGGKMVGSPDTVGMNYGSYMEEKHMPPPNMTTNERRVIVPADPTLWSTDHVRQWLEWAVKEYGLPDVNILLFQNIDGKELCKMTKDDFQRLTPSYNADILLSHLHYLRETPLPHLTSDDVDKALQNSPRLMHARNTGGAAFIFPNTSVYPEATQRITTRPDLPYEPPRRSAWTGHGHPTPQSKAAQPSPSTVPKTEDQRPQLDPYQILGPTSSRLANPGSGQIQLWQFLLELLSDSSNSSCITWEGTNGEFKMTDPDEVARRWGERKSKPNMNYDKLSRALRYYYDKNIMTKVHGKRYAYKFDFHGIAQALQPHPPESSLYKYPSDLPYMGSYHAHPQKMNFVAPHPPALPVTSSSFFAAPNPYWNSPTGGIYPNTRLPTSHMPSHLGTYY
# Method in brief: as §1
# [4] = molecular target: T4, EHF (Homo sapiens, UniProt Q9NZC4 1-300)
# T4 sequence: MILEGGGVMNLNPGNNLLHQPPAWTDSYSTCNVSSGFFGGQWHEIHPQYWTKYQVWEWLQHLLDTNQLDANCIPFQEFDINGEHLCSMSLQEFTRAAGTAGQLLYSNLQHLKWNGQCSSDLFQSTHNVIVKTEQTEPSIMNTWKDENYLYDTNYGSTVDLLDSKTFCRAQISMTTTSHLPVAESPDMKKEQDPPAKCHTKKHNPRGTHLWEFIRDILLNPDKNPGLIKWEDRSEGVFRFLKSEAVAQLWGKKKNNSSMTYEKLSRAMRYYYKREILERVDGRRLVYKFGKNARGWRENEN
# Method in brief: as §1
# [5] = molecular target: T5, SPIC (Homo sapiens, UniProt Q8N5J4 1-248)
# T5 sequence: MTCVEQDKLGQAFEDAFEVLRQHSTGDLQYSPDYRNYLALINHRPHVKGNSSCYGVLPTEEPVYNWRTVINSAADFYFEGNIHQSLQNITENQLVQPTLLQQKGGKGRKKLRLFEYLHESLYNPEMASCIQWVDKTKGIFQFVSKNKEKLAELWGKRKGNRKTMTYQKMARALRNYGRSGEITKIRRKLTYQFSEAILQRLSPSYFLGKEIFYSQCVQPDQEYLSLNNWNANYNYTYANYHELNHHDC
# Method in brief: as §1
# [6] = molecular target: ELF4 (Homo sapiens, UniProt Q99607 1-663)
# Method in brief: as §1
# [7] = molecular target: T6, ELK4 (Homo sapiens, UniProt P28324-2 1-405)
# T6 sequence: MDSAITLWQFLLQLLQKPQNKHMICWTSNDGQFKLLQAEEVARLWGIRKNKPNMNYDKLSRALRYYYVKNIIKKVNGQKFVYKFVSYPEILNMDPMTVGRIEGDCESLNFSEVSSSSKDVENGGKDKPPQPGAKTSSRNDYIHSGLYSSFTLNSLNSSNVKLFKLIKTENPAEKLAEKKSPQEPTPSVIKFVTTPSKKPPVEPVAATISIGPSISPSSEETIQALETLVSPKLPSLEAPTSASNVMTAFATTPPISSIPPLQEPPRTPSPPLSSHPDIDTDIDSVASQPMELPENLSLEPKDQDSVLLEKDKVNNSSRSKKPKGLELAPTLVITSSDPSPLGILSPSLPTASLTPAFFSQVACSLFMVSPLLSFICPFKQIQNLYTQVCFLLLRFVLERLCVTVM
# Method in brief: as §1
# [8] = molecular target: T7, ETV2 (Homo sapiens, UniProt O00321 1-342)
# T7 sequence: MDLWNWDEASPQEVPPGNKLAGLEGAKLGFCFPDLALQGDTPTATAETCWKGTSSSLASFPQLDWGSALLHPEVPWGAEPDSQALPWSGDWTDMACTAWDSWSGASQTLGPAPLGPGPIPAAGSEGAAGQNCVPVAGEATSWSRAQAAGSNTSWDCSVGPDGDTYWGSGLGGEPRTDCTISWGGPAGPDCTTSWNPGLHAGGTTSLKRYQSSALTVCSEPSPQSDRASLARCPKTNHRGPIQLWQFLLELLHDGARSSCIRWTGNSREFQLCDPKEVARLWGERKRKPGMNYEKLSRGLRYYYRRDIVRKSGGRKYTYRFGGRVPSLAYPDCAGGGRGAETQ
# Method in brief: as §1
# [9] = molecular target: ETV1 (Homo sapiens, UniProt P50549 1-477)
# Method in brief: as §1
# [10] = molecular target: T8, ETS2 (Homo sapiens, UniProt P15036 1-469)
# T8 sequence: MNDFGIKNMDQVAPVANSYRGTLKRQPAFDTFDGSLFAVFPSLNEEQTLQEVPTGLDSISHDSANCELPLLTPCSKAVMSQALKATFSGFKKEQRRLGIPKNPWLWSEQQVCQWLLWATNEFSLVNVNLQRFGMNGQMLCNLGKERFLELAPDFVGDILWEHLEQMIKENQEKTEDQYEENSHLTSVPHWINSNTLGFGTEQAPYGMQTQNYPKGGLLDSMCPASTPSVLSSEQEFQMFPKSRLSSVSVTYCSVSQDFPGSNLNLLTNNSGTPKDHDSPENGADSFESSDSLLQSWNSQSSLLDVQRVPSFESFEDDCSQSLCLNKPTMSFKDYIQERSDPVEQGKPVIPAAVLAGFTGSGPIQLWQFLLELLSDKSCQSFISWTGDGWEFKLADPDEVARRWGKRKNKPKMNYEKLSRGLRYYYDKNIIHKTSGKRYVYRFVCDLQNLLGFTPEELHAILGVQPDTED
# Method in brief: as §1
# [11] = molecular target: T9, ETV3 (Homo sapiens, UniProt P41162-2 1-143)
# T9 sequence: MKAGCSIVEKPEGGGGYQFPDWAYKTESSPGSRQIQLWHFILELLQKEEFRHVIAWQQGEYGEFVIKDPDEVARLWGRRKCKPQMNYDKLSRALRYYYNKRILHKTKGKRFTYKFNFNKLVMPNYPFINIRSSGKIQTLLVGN
# Method in brief: as §1
# ETV1, sequence (P50549 whole entry): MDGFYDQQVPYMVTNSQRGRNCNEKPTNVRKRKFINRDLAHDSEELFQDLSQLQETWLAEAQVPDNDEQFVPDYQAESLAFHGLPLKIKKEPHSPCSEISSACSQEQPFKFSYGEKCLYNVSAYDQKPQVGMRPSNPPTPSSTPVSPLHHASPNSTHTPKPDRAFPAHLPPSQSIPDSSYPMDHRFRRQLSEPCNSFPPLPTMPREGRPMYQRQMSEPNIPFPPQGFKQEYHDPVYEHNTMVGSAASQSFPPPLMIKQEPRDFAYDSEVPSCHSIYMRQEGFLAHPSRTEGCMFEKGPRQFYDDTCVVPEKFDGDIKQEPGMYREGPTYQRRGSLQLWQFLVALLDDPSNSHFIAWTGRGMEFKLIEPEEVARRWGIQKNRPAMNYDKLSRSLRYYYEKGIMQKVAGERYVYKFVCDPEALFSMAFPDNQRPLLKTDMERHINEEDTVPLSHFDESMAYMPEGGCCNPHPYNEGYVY
# ELF4, sequence (Q99607 whole entry): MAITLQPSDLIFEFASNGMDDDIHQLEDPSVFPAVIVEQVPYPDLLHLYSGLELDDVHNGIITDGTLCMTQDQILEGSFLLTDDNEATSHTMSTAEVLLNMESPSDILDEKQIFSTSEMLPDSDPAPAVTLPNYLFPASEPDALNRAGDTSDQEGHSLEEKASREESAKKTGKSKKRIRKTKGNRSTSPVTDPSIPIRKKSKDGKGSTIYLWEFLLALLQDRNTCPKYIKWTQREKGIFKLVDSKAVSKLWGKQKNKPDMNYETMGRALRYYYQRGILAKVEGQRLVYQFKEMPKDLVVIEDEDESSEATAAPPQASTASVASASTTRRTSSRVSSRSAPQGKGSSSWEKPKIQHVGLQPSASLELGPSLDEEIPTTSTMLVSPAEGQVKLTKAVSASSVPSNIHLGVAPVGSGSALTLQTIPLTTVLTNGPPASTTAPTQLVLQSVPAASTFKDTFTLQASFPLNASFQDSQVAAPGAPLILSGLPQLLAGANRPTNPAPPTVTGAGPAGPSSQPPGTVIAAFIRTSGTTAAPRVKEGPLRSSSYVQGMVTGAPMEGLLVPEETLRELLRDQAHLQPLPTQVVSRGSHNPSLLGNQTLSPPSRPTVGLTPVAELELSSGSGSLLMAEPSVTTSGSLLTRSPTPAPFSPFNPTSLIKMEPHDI
sequence,measurement,setting,value
GCTAAG,binding signal,[1],"1.13 fold enrichment (6-mer frequency, TF over GST control)"
same,binding signal,[2],"1.08 fold enrichment (6-mer frequency, TF over GST control)"
same,binding signal,[3],"1.01 fold enrichment (6-mer frequency, TF over GST control)"
same,binding signal,[4],"1.05 fold enrichment (6-mer frequency, TF over GST control)"
same,binding signal,[5],"1.08 fold enrichment (6-mer frequency, TF over GST control)"
same,binding signal,[6],"1.06 fold enrichment (6-mer frequency, TF over GST control)"
same,binding signal,[7],"1.18 fold enrichment (6-mer frequency, TF over GST control)"
same,binding signal,[8],"1.07 fold enrichment (6-mer frequency, TF over GST control)"
same,binding signal,[9],"1 fold enrichment (6-mer frequency, TF over GST control)"
same,binding signal,[10],"1.04 fold enrichment (6-mer frequency, TF over GST control)"
same,binding signal,[11],"1.04 fold enrichment (6-mer frequency, TF over GST control)"
